Measurements reported in ChEMBL document CHEMBL3988442, “University of Dundee, Small-Polar-MMV Screening Library” (2021).
Several values for one entry are separate records, joined by “and”; a condition that tells them apart may be missing. Equal values may be shown once. The whole screen tested about 34,000 compounds, of which about 290 (0.85%) showed an effect of 50% or more. What follows is part of a selection rich in strong results, with near analogues and random picks from the rest.

System: Plasmodium falciparum
Experiment: Plasmodium falciparum sporozoite viability assay
Type: functional, organism-based
Set-up: scale not given: in the data most compounds retested in dose-response had high values

| SMILES | Percent Effect [%] | Percent Effect (10 mM as filed; unlikely as a test dose) |
| --- | --- | --- |
| O=C(NCC1CCOC1)Nc1ccc(OCC(F)(F)F)nc1 (configuration not stated) | -8.857 |  |
| Cc1nnc2n1CCN(C(=O)c1cc(C)n(-c3ccccc3)c1C)C2 |  | 80.6% and 90.57% and 75.3% |
| CC(=O)NC1CCCN(C(=O)NCc2cc[nH]n2)C1 (configuration not stated) | -1.899 |  |
| CC1=N[C@@]2(CC[C@@H]3CN(C(=O)NCCc4ccccc4)C[C@@H]32)C(=O)N1 | 2.735 |  |
| Cc1cc(NC(=O)c2ccc(CN3CC[C@H](O)C3)cc2)ccc1F |  | 96.75% and 98.24% |
| O=C(c1ccc(-n2cccn2)nc1)N1CCC(c2ccn[nH]2)C1 (configuration not stated) | -0.6869 |  |
| CC(C)Nc1nc(O)cc(C2CC(=O)N(Cc3ccccn3)C2)n1.Cl (configuration not stated) | 10.31 |  |
| CNC(=O)CNC(=O)c1ccc(-c2scnc2C)nc1 | 1.458 |  |
| CC(C)COCCCNC(=O)NCC(O)c1cccc(F)c1 (configuration not stated) | 2.496 |  |
| Cc1nc(CN2CCCC(NCc3nc4ccccc4s3)C2)no1 (configuration not stated) | 12.82 |  |
| Cc1ccccc1OC1CCN(S(=O)(=O)c2c(C)n[nH]c2C)CC1 | 0.8951 |  |
| c1ccc2sc(N3CCOC(Cn4cccn4)C3)nc2c1 (configuration not stated) | 9.76 |  |
| O=C(O)C(F)(F)F.O=C(O)C(F)(F)F.c1ccc(CN2CCC3(CC2)CCN(c2ccccn2)C3)nc1 | 11.38 |  |
| CN1CCOC(CNC(=O)CCCOc2ccccc2F)C1 (configuration not stated) |  | 51.69% and 61.26% and 47.35% |
| Cc1ccc(C(C)NC(=O)CNCCn2cccn2)cc1C (configuration not stated) | -5.595 |  |
| OC1CCN(c2ccccc2NCc2nc(-c3cccs3)no2)CC1 |  | 22.91% and 47.25% and 30.27% |
| Cc1cccc(CNC2CCCc3c2cnn3C)c1.Cl (configuration not stated) | -1.28 |  |
| CC(=O)N1CCCN(C(=O)NCc2ccc(-c3ccn[nH]3)cc2)CC1 | 9.841 |  |
| Cc1cs/c(=N/C(=O)c2csc(NCC(C)C)n2)[nH]1 |  | -15.12% and -26.88% |

| SMILES | Percent Effect [%] | Percent Effect (10 mM as filed; unlikely as a test dose) |
| --- | --- | --- |
| CCCC(=O)N1CCCC(c2ccccn2)C1 (configuration not stated) | -4.87 |  |
| C[C@@H]1CN(Cc2ccccn2)C[C@]12CCN(Cc1cccnc1)C2=O.O=C(O)C(F)(F)F.O=C(O)C(F)(F)F.O=C(O)C(F)(F)F | -3.791 |  |
| Cc1ccc(CNC2CCCc3c2cnn3C)s1.Cl (configuration not stated) |  | -10.87% and -25.98% and -25.69% |
| Cc1cnn(CC2CN(Cc3nc4ccccc4nc3C)CCO2)c1 (configuration not stated) | -7.63 |  |
| Cc1cccc(CN2CCn3c(COc4ncccn4)nnc3C2)n1 | -3.893 |  |
| CCOc1ncccc1C(=O)N1CCCC1Cn1nc(C)cc1C (configuration not stated) | -1.877 |  |
| CNc1cc(C)nc(N2C[C@H](NC(=O)C3CCOCC3)[C@@H](C3CC3)C2)n1 |  | -9.822% and -7.832% and -7.881% |
| c1ccc(OCCN2CCc3c(ncn3C3CC3)C2)cc1 | 1.314 |  |
| O=C(O)C(F)(F)F.O=C(c1ccncc1F)N1CC2CC1(C(=O)N1CCCC1)C2 | -2.014 |  |
| Cc1nc(COc2ccc(N(C)S(C)(=O)=O)cc2)sc1C |  | 53.33% and 78.78% and 74.56% |
| CC(c1ccccn1)N(C)Cc1cc2cc3c(cc2[nH]c1=O)OCO3 (configuration not stated) |  | 18.92% and 31.37% and 23.56% |
| OCC1CCCN1c1cc(NCc2ccccn2)ncn1 (configuration not stated) |  | -21.68% and -23.27% |
| Cc1nccc([C@@H]2C[C@H]3CN(S(=O)(=O)c4ccccc4)C[C@H]3O2)n1 | -0.614 |  |
| CC(C)C[C@H](N)COc1cccc(F)c1Oc1cccc(Cl)c1 | 0.9974 |  |
| COc1ccc2cc(C3CN(C(=O)CCNC(C)=O)CCO3)ccc2c1 (configuration not stated) |  | 97.44% and 100.2% and 98.47% |
| COCCC(=O)N1CC[C@@H](N(C)C)[C@@H]1Cc1ccccc1 | -9.112 |  |
| c1csc(-c2nc(CN3CCOC(Cn4cncn4)C3)co2)c1 (configuration not stated) | 15.52 |  |
| NC(=O)N1CCC2(CC1)CC(=O)N(CC1CCCO1)c1ccccc12 (configuration not stated) | 6.567 |  |
| O=C(Cn1cc(C2CC2)nn1)N(Cc1ccco1)CC1CCCO1 (configuration not stated) | -0.6519 |  |

| SMILES | Percent Effect [%] | Percent Effect (10 mM as filed; unlikely as a test dose) |
| --- | --- | --- |
| Cc1csc(CNCC(C)c2nc3ccccc3o2)n1 (configuration not stated) | 10.3 |  |
| CC(C)(C)n1ncc2c1CCCC2NCc1cccc2c1OCCO2 (configuration not stated) |  | 39.28% and 33.56% and 65.68% |
| CNC(=O)CC1CC2(CCN(S(C)(=O)=O)CC2)c2ccccc21 (configuration not stated) | -20.92 |  |
| CN(C)C(=O)NC1COC2(CCN(Cc3ccccc3)CC2)C1.O=C(O)C(F)(F)F (configuration not stated) |  | -6.642% and -9.604% and -2.422% |
| CS(=O)(=O)NCc1cc(-c2cc(F)cc(F)c2)nc(N2CCCC2)n1 | 13.63 |  |
| CC(=O)c1cnc(N(C)Cc2cnc3ccccc3n2)nc1C |  | -14.78% and -20.36% |
| CN(C)C(=O)c1cccnc1SCc1ccccc1Cl | -19.98 |  |
| COc1cccc(C(=O)Nc2ccc(OC3CCN(C)CC3)cc2)c1 |  | 24.26% and 49.56% and 59.7% |
| OC1CCN([C@@H]2CCN(c3nc(-c4ccccc4)no3)C[C@H]2O)CC1 |  | 63.55% and 40.94% |
| CCc1nc(-c2cccc(C(=O)O)c2)no1 | 7.751 |  |
| COCCn1cc(CC(=O)Nc2nc3c(s2)CCC3)c2ccccc21 |  | 1.19% and -4.41% and -3.323% |
| O=C(COCc1ccccc1Cl)N1CCN(c2ncccn2)CC1 | 3.259 |  |
| O=C(Nc1cccnc1)C1Cc2nc(-c3ccsc3)sc2N1CC1CC1.O=C(O)C(F)(F)F (configuration not stated) |  | 89.12% and 90.39% and 85.39% |
| CCc1nccn1CC1CCCN1S(=O)(=O)Cc1ccccc1 (configuration not stated) | 3.419 |  |
| c1ccn2c(C3CCCN3Cc3nc(C4CC4)no3)nnc2c1 (configuration not stated) | -1.432 |  |
| Cc1ccoc1C(=O)NC1CCN(C(=O)Nc2ccccn2)CC1 | 4.048 |  |
| CN(C)CCO[C@H]1CN(Cc2ccco2)[C@@H]2COC[C@H]12.O=C(O)C(F)(F)F.O=C(O)C(F)(F)F | 12.07 |  |
| CC(C)OC(=O)N1CCC(Cc2ccc(C(=O)O)cc2)C1 (configuration not stated) | 5.074 |  |
| O=C(O)c1cccc(S(=O)(=O)N2CCOc3ccccc32)c1 | 8.824 |  |
